Test results from PubChem BioAssay AID1851 (National Center for Advancing Translational Sciences (NCATS), 2009).
In all, about 16,000 compounds went through this assay and about 4,000 (25%) were called active. Inconclusive results (about 26%) are left out. Only a sample is shown. Unmarked numbers belong to inactive results. Calls follow the shape of the dose curve; as a rule, active = well fitted curve in the direction sought with a large enough effect; inconclusive = small, poorly fitted or top-dose-only effect, or effect the other way; inactive = no such curve, though single readings can be large or run the other way.

Target: Cytochrome P450 2C9 (Homo sapiens) (UniProt P11712)
Experiment: Cytochrome panel assay with activity outcomes
Conditions: recombinant CYP, pro-luciferin dealkylation, luminescence, p450-cyp2c9; series mostly up to 57.1 µM; activity, negative = inhibition: at the top concentration
% is scaled to controls: 0 for no effect and ±100 for the full control effect.

Chain of Cytochrome P450 2C9 (Homo sapiens) (P11712 whole entry, looked up): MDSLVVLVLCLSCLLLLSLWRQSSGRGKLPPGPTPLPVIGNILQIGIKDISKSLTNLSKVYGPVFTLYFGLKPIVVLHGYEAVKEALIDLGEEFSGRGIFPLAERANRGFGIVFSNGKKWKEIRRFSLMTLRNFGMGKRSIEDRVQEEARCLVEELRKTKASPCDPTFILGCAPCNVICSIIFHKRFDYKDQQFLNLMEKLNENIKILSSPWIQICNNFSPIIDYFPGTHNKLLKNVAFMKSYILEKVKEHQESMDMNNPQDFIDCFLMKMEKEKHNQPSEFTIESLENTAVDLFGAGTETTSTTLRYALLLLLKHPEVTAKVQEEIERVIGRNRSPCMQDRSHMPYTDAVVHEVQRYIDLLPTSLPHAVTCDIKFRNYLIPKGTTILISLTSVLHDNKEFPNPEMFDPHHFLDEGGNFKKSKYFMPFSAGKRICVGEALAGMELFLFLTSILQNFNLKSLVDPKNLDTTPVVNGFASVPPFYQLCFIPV

| Structure (SMILES) | activity, negative = inhibition | AC50 |
| --- | --- | --- |
| N#Cc1c(-c2ccccc2)nc(-c2ccccc2)[nH]c1=O | – | 0.316 µM (active) |
| COCC(C)NCc1cccc(C)c1 (configuration not stated) | 11.4% | – |
| O=C1Nc2ccccc2C1=Nc1ccc(S(=O)(=O)Nc2nccs2)cc1 | 8.43% [at 11.4 µM] | – |
| CCC(C)NC(=O)Cn1cnc2sc(C)cc2c1=O (configuration not stated) | -1.84% | – |
| COCCn1c(=O)c(-c2cccs2)nc2cnc(N(C)C)nc21 | -15.4% | – |
| O=C(NCCCN1CCOCC1)c1cc(C(=O)C2CC2)c[nH]1 | 33% | – |
| OC(c1ccccc1)(c1ccc(F)cc1)C(c1ccccc1)N1CCOCC1 (configuration not stated) | – | 11.2 µM (active) |
| COc1ccc2c(c1)c(CC(=O)OCC(=O)O)c(C)n2C(=O)c1ccc(Cl)cc1 | -5.28% [at 25.6 µM] | – |
| O=C(OC1CCN(c2ccc([N+](=O)[O-])cc2)CC1)c1ccccc1 | – | 0.631 µM (active) |
| CCCC[C@@H]1C[C@H]1C(NC(=O)c1ccc(-c2ccccc2)cc1)c1ccc(-c2ccccc2)cc1 (some centres not stated) | 8.19% | – |
| CC(C)CN1CCCC2(CCN(C(=O)c3cnccn3)CC2)C1 | 4.58% | – |
| COc1cc(CC(=O)O)ccc1O | 26.1% | – |
| O=[N+]([O-])c1ccc2nc(-c3ccccc3)n(OCc3ccc(Cl)cc3)c2c1 | – | 4.47 µM (active) |
| COc1cccc(C(=O)Nc2ccc(NC(=O)c3ccco3)cn2)c1 | – | 14.1 µM (active) |
| O=C(Nc1cccc(C(F)(F)F)c1)c1ccc(Cn2cc(Br)cn2)o1 | – | 8.91 µM (active) |
| O=c1c(-c2cccs2)nc2cnc(Oc3cccc(Cl)c3)nc2n1C[C@H]1CCCO1 | – | 3.16 µM (active) |
| CC(N)=O | 4.3% | – |
| COc1ccc(CC(=O)NCCN2CCCC2)cc1 | 8.79% | – |
| CC1CCN(c2ccc(/C=N/n3nnnc3N)cc2[N+](=O)[O-])CC1 | -14.5% | – |
| O=C(c1cc(C(F)(F)F)cc(C(F)(F)F)c1)N1CCC[C@@]2(CCN(c3ccccc3)C2)C1 | 24% | – |
| COC(=O)[C@@]1(Cc2ccc(F)cc2)[C@H]2c3cc(C(=O)N4CCCC4)n(Cc4ccc(C)o4)c3C[C@H]2CN1C(=O)c1ccccc1 | – | 3.98 µM (active) |
| CC1=N/C(=C\c2ccc([N+](=O)[O-])cc2)C(=O)N1c1ccc(Cl)cc1 | 4.62% | – |
| CC(C)n1c(O)c(/C=C2\C=Nc3ccccc32)sc1=Nc1ccccc1 | – | 2.51 µM (active) |
| O=C1C=C(Nc2nc(C(=O)O)cc(=O)[nH]2)c2ccccc2C1=O | 8.04% [at 11.4 µM] | – |
| CN(C)CCNC(=O)C1CCCNC1=O (configuration not stated) | 1.04% | – |

| Structure (SMILES) | activity, negative = inhibition | AC50 |
| --- | --- | --- |
| CCOC(=O)c1cc(-c2ccc(Cl)cc2)nc2c1c(C)nn2CCC#N | – | 10 µM (active) |
| COc1cccc(Nc2ncc3nc(C)c(=O)n(C4CC4)c3n2)c1 | -17.1% | – |
| COc1cc2c(cc1C(F)(F)F)N(C(=O)Nc1cc(F)cc(-c3cccnc3)c1)CC2 | – | 0.794 µM (active) |
| Nc1nc(SCc2ccc([N+](=O)[O-])cc2)c2ncn([C@@H]3O[C@@H](CO)[C@@H](O)[C@H]3O)c2n1 | 13.2% | – |
| COc1ccc(-n2c(CNC(=O)c3cc(OC)c(OC)c(OC)c3)n[nH]c2=S)cc1 | -17.4% | – |
| O=C(C(Cc1ccccc1)N1C(=O)C2C3CCC(C3)C2C1=O)N1CCCCC1 (configuration not stated) | -7.9% | – |
| Cn1c(=O)c2c(nc(Cc3ccccc3)n2CC(=O)O)n(C)c1=O | -4.06% [at 11.4 µM] | – |
| O=C1c2ccccc2C(=O)c2c(NC3CCCCC3)ccc(Nc3ccc(S(=O)(=O)O)cc3)c21 | -7.2% [at 11.4 µM] | – |
| CCCC[C@@H]1C[C@H]1C(NC(=O)c1ccccc1)c1ccccc1 (some centres not stated) | – | 7.94 µM (active) |
| COC(=O)c1sccc1NC(=O)c1cc(-c2ccc(C)cc2C)nc2ccccc12 | – | 2.24 µM (active) |
| CCNc1ncc2nc(C)c(=O)n(C)c2n1 | 3.22% | – |
| O=C(O)CNC(=O)[C@@H](CS)Cc1ccccc1 | 11.8% [at 25.6 µM] | – |
| Cn1c(=O)c2c(nc(N3CCN(c4ccccn4)CC3)n2Cc2ccccc2Cl)n(C)c1=O | – | 3.55 µM (active) |
| CC(C)(C)C(=O)Nc1cccc(-c2nc3ccccc3c(=O)o2)c1 | – | 12.6 µM (active) |
| CCN=C(Nc1cccc(F)c1)SC1CC(=O)N(c2ccc(OC)cc2)C1=O (configuration not stated) | – | 6.31 µM (active) |
| COc1ccc(C2/C(=C(/O)c3ccccc3)C(=O)C(=O)N2c2ccccn2)c(OC)c1 (configuration not stated) | – | 15.8 µM (active) |
| CCN1CCN(c2nc(C)c3c(n2)CCCC3=O)CC1 | 11.9% | – |
| Cc1cccc(OCCSCc2nc3ccccc3[nH]2)c1 | – | 5.01 µM (active) |
| O=c1c(-c2ccccc2)nc2cnc(N3CCNCC3)nc2n1C1CC1 | – | 0.158 µM (active) |
| CCOC(=O)C1=C(C)N=C2c3ccccc3C(=O)C2C1c1ccc(C)cc1 (configuration not stated) | – | 0.891 µM (active) |
| COc1cccc(-c2cc(NCc3ccccc3OC)ncn2)c1 | -9.54% [at 2.29 µM] | – |
| CCCS(=O)(=O)N1CCCC(C(=O)NCCCOCC)C1 (configuration not stated) | 5.29% | – |
| COc1cccc(-c2cc(C(F)(F)F)n3ncc(S(=O)(=O)c4ccccc4)c3n2)c1 | -9.21% | – |
| CCOc1cc(CNCCO)c(Cl)cc1OCC(=O)NCCc1ccccc1 | -27.7% | – |
| CO/N=C(/CNC(=O)c1cccc(Cl)c1)c1ccc(Cl)cc1 | – | 3.55 µM (active) |

| Structure (SMILES) | activity, negative = inhibition | AC50 |
| --- | --- | --- |
| Cc1cc(N2C(=O)C(O)=C(C(=O)c3ccco3)C2c2ccc(O)cc2)no1 (configuration not stated) | – | 11.2 µM (active) |
| Cc1noc(C)c1-c1ccc2ncnc(N3CCC(C(=O)O)CC3)c2c1 | 14.5% [at 2.29 µM] | – |
| O=C(c1ccncc1)N1CCC2(CCN(Cc3ccccc3)CC2)CC1 | 4.16% | – |
| CC(=O)OC[C@@H]1O[C@@H](O/N=C2/C[C@@H](O)[C@@H](O)[C@@H]3[C@H]4C(=O)N(c5ccc(F)cc5F)C(=O)[C@@H]4CC[C@@H]23)[C@H](OC(C)=O)[C@H](OC(C)=O)[C@@H]1OC(C)=O | 18.5% [at 11.4 µM] | – |
| CN(CCO)Cc1ncccc1O | -2.29% [at 11.4 µM] | – |
| CN1CCCN([C@@H](c2ccccc2)c2ccc(Cl)cc2)CC1 | 0.463% [at 25.6 µM] | – |
| COc1cccc(C2=NOC(C(=O)NCc3ccccn3)C2)c1 (configuration not stated) | 14.7% | – |
| C[C@]1(c2ccccc2)OC(C(=O)O)=CC1=O | 8.89% | – |
| O=C(Nc1ccccc1C(=O)Nc1ccc2c(c1)OCO2)c1ccco1 | – | 1.41 µM (active) |
| COc1ccc2c3c(ccc2c1)N[C@H](C(=O)O)CC3 | -0.255% [at 11.4 µM] | – |
| Cc1ccc(-c2csc3ncnc(NCCN4CCOCC4)c23)cc1 | – | 14.1 µM (active) |
| O=S(=O)(O)c1ccc(N=Nc2ccccc2)cc1 | -1.61% [at 11.4 µM] | – |
| Cc1nc2cnc(N(C)C)nc2n(CCC#N)c1=O | 21.7% | – |
| O=C1CCc2cc(OCCCCc3nnnn3C3CCCCC3)ccc2N1 | -17.9% | – |
| CN1CC[C@@]2(CCCN(C(=O)c3cccc(F)c3)C2)C1 | 4.92% | – |
| COc1ccc(C(=O)N2CCC3(CCN(C)CC3)CC2)cc1 | -6.61% | – |
| CN(C)C(=O)c1ccc(-c2ccc3ncnc(Nc4ccccc4)c3c2)cc1 | 15.4% [at 2.29 µM] | – |
| COCC(=O)N1CCC2(CCCN(C(=O)Nc3ccccc3)C2)CC1 | 0.7% | – |
| C[C@@](N)(C(=O)O)c1ccc(P(=O)(O)O)cc1 | 18.4% | – |
| CCn1c(/C=C2/C(=O)N(C)c3ccccc32)nc2ccccc2c1=O | – | 10 µM (active) |
| O=C(CSCc1ccccc1)Nc1cccc(C(=O)Nc2ccccc2C(=O)O)c1 | – | 0.447 µM (active) |
| N#CC(c1ccc(Cl)cc1)c1nc2ccccc2nc1C(F)(F)F (configuration not stated) | – | 1.41 µM (active) |
| CC(C)=CCC/C(C)=C/CO/N=C1/C[C@@H](O)[C@@H](O)[C@@H]2[C@H]3C(=O)N(c4ccc(F)cc4F)C(=O)[C@@H]3CC[C@H]12 | 18.9% [at 11.4 µM] | – |
| CO[C@@H]1COC(=O)[C@H]2CCCN2C(=O)C/C=C\[C@@H](C)[C@H](OC)COC(=O)[C@H]2CCCN2C(=O)C/C=C\[C@H]1C | -0.816% [at 11.4 µM] | – |
| CCc1cc2c(nc1CC)CCN(CC/C(C)=N/O[C@@H]1O[C@H](COC(C)=O)[C@H](OC(C)=O)[C@H](OC(C)=O)[C@H]1OC(C)=O)C2 | 1.56% [at 11.4 µM] | – |

| Structure (SMILES) | activity, negative = inhibition | AC50 |
| --- | --- | --- |
| CCC(C)N1C(=O)S/C(=C/c2ccc(Sc3nc4ccccc4[nH]3)o2)C1=O (configuration not stated) | – | 1.26 µM (active) |
| CCCC/C=C/C(NC(=O)c1cccs1)c1ccccc1 (configuration not stated) | – | 0.316 µM (active) |
| Nc1[nH]n2c(=O)cc(-c3ccccc3)nc2c1N=Nc1ccccc1 | – | 15.8 µM (active) |
| CCCn1nc2cc(C(=O)NCc3ccccc3OC)ccc2c1OCC | -4.13% | – |
| CCOC(=O)c1sc(NC(=O)CSc2n[nH]c(-c3ccc(Cl)cc3Cl)n2)c(C#N)c1C | – | 1.26 µM (active) |
| O=C1C(Cc2ccccc2)C(c2ccccc2)N1c1ccccc1 (configuration not stated) | – | 7.08 µM (active) |
| N[C@@H](CSCc1ccccc1)C(=O)O | 11.8% [at 11.4 µM] | – |
| COc1ccccc1CNc1ncnc2ccc(-c3ccoc3)cc12 | -19.5% [at 2.29 µM] | – |
| CN(C)c1ncc2nc(-c3ccc(Cl)cc3)c(=O)n(C[C@H]3CCCO3)c2n1 | 14.6% | – |
| COc1ccc(NC(=S)N(CCc2nc3cc(C)c(C)cc3[nH]2)Cc2cccnc2)cc1 | – | 7.94 µM (active) |
| CN(C)c1ccc(-c2nc(NC3CCNCC3)c3ccccc3n2)cc1 | 12.7% [at 2.29 µM] | – |
| C[C@@H]1CC[C@@H]2C(=O)N3[C@@H](CC[C@@H](C)[C@@H]3c3ccc(-c4ccco4)cc3)C(=O)N2[C@H]1c1ccc(-c2ccco2)cc1 | -27.5% [at 11.4 µM] | – |
| COc1cccc(-c2nccc(NC3CCNCC3)n2)c1 | 9.19% [at 2.29 µM] | – |
| O=C(c1cnc(N2CCN(c3ncccn3)CC2)c2ccccc12)N1CCN(c2ccccn2)CC1 | – | 3.55 µM (active) |
| CC(C)=C[C@H]1[C@@H](C(=O)Oc2ccccc2C(C)C)C1(C)C | -15.1% [at 11.4 µM] | – |
| CS(=O)(=O)N(CC(=O)Nc1c(F)cccc1F)c1ccc(C23CC4CC(CC(C4)C2)C3)cc1 | – | 3.98 µM (active) |
| Cc1[nH]c(N)nc(=S)c1CCCNc1ccccc1 | -9.42% [at 11.4 µM] | – |
| COc1cccc(Cn2c(=O)c(CCc3ccccc3)nc3cnc(N(C)C)nc32)c1 | – | 10 µM (active) |
| COc1ccc(O[C@H]2C=C[C@@H](c3ccccc3)O[C@@H]2CO/N=C\[C@@H](C)[C@H](OCc2ccccc2)C(C)C)cc1 | -24.2% [at 11.4 µM] | – |
| COc1ccccc1CNCCCCCCNCCCCCCCCNCCCCCCNCc1ccccc1OC | 5.66% | – |
| Cc1cnc(CNc2cc(-c3cccc(C#N)c3)ncn2)cn1 | 19.4% [at 2.29 µM] | – |
| CCCCN(C(=S)Nc1ccccc1)C1CCS(=O)(=O)C1 (configuration not stated) | -5.84% | – |
